# ChEMBL document CHEMBL1157539, “Thousands of chemical starting points for antimalarial lead identification” (Nature, 2010)
# Legend:
# Type in all cases: functional
# [1] = system: Plasmodium falciparum; assay: GSK_TCMDC: Inhibition of Plasmodium falciparum 3D7 in whole red blood cells, using parasite LDH activity as an index of growth. Test compounds present at 2uM
# [2] = system: Plasmodium falciparum; assay: GSK_TCMDC: Inhibition of Plasmodium falciparum Dd2 in whole red blood cells, using parasite LDH activity as an index of growth. Test compounds present at 2uM
# [3] = system: HepG2; assay: GSK_TCMDC: Percent inhibition of human HepG2 cell line. Test compounds present at 10uM.
Structure (SMILES),Inhibition [1],Inhibition [2],Inhibition [3]
O=C(O)C(F)(F)F.OCCN1CCN(Cc2cccc(-c3ccc(-c4nc5cc(C(F)(F)F)ccc5[nH]4)s3)c2)CC1,100%,98%,42%
CC(C)(C)c1cc(C(=O)N2CCN(c3nccnc3C#N)CC2)n(Cc2ccccc2)n1,100%,93%,0%
NC(=O)c1cccc(C(=O)Nc2ccc(-c3cccc(-c4nc5cc(C(F)(F)F)ccc5[nH]4)c3)cc2)c1,100%,86%,74%
COc1ccc(NC(=O)/C=C/c2ccccc2Cl)cc1OCCN1CCC(N2CCN(C)CC2)CC1,100%,49%,19%
O=C(Nc1ccc(Cl)c(Cl)c1)N1CCC(NCc2cccc([N+](=O)[O-])c2)CC1.O=C(O)C(F)(F)F,97%,12%,8%
COCCNCc1ccc(-c2ccc3c(Nc4ccc(F)cc4Cl)ccnc3c2)o1,100%,100%,22%
Cc1cc(N[C@@H](CC(C)C)C(=O)NCc2cccs2)nc(NCCc2ccc(F)cc2)n1.O=C(O)C(F)(F)F,100%,59%,20%
O=C(CNC(=O)c1ccc(O)cc1)Nc1ccc(-c2cccc(-c3nc4cc(C(F)(F)F)ccc4[nH]3)c2)cc1,92%,47%,26%
CCn1c(SC)nnc1C1CCCN(CC(=O)Nc2nc3ccc(OC)cc3s2)C1 (stereo unspecified),97%,81%,0%
CCOc1ccc2[nH]c(-c3ccccc3)cc(=NN=Cc3ccncc3)c2c1,100%,100%,19%
COCCn1c(C)cc(C(=O)CN2C(=O)NC(C)(c3ccc(C(C)(C)C)cc3)C2=O)c1C (stereo unspecified),97%,96%,7%
Oc1cccc(CNCCCN(Cc2ccccc2)c2ccccc2)c1,99%,97%,7%
Cc1ccc([N+](=O)[O-])cc1NC(=O)N(CC(O)c1ccccc1)C1CCCCC1 (stereo unspecified),100%,98%,11%
Cn1cnc2c(SCc3ccccc3OCc3ccccc3)ncnc21,86%,34%,6%
COc1cccc(Cc2c(C)nc3nc(N)nc(N)c3c2C)c1.Cl,95%,1%,65%
Cc1cc(C)c(NC(=O)NC2CCN(CCCCCNC(=O)/C=C/c3ccc(Cl)c(Cl)c3)CC2)c(C)c1,100%,17%,30%
O=C(Nc1cccc(-c2nn3ccccc3c2-c2ccnc(Nc3cccc(N4CCCC4=O)c3)n2)c1)c1cc(F)ccc1F,99%,51%,59%
N=C(Nc1nc(-c2ccccn2)cc2ccccc12)c1cccc(Cl)c1,100%,99%,54%
Br.Cc1cccc(OCCCCON2C(=N)N=C(N)NC2(C)C)c1C,97%,95%,65%
O=C(O)/C=C\C(=O)O.c1ccc(COc2ccnc(NCCCOc3cccc(CN4CCCCC4)c3)c2)cc1,100%,51%,22%
CC(=O)Nc1cccc(/C=C/C(=O)N2CCC(N3CCCCC3)CC2)c1,96%,0%,1%

Structure (SMILES),Inhibition [1],Inhibition [2],Inhibition [3]
COc1cc(NC2=C(c3ccccc3)C(=O)c3ccccc32)ccn1,96%,96%,7%
CCCc1cn2c3c(cc(C(=O)N[C@@H](Cc4ccccc4)[C@H](O)CNC4CCCCC4)cc13)N(C)S(=O)(=O)CC2.O=CO,99%,98%,3%
N#Cc1ccc(N[C@@H](CC2CCCCC2)C(=O)N[C@@H]2CCCc3ccccc32)c2ccccc12.O=C(O)C(F)(F)F,99%,99%,12%
Cl.Clc1ccc2c(NCCCCCCCCNc3ccnc4cc(Cl)ccc34)ccnc2c1,99%,96%,2%
Nc1c(Cl)cc(C(O)CNCCCCCCOCCC=C2CCOCC2)cc1Cl (stereo unspecified),100%,9%,7%
CCc1ccc(-c2nc3cc(NC(=O)c4cc([N+](=O)[O-])cc([N+](=O)[O-])c4)ccc3o2)cc1,93%,12%,12%
CCNc1cc(C)nc(Nc2ccc(NC(=O)Cc3ccc(OC)cc3)cc2)n1,100%,47%,30%
Nc1c(Cl)cc(C(O)CNCCCCCOCCc2ccc3occc3c2)cc1Cl (stereo unspecified),99%,74%,0%
CN(C)CCCNC(=O)c1ccccc1Sc1ccccc1C#N.Cl,89%,3%,11%
CN1CCCC1CCNc1ncc2c(-c3ccc(NC(=O)Nc4cc(C(F)(F)F)ccc4F)cc3)nn(C)c2n1.O=C(O)C(F)(F)F (stereo unspecified),96%,72%,74%
O=C(Nc1cccc(C(F)(F)F)c1)c1cccc(S(=O)(=O)NCC2CCCN2CC2CCCCC2)c1.O=C(O)C(F)(F)F (stereo unspecified),97%,2%,6%
CNc1nc(N/N=C/c2cc3c(cc2[N+](=O)[O-])OCO3)nc(Nc2cccc(C(F)(F)F)c2)n1,100%,60%,0%
Cc1ccc(C(=O)c2oc3ccc4c(C)cc(=O)oc4c3c2C)cc1,86%,48%,0%
CC(C)CC(=O)N1CCNC[C@@H]1C(=O)NCc1ccc(Cl)c(Cl)c1.O=C(O)C(F)(F)F,99%,16%,0%
CC(C)N1CCN(C(=O)c2ccc(CNCCCN3CCN(c4ccccc4C(F)(F)F)CC3)s2)CC1.Cl,98%,42%,32%
COc1ccc(C2C(C(=O)Nc3cc(OC)c(OC)c(OC)c3)c3cc(OC)c(OC)cc3C(=O)N2C)cc1 (stereo unspecified),98%,100%,9%
CCCCCC(C)N/C(=N/c1ccccc1Br)Nc1ccc([N+](=O)[O-])cc1O (stereo unspecified),99%,98%,0%
Cl.N#CCc1ccc(Nc2nccc(Nc3ccc(Oc4ccccc4)cc3)n2)cc1,98%,47%,0%
CN(Cc1cccc(F)c1)C1CCN(c2cc(NC(=O)c3ccc(F)cc3)ccn2)CC1.O=C(O)C(F)(F)F,95%,36%,0%
COc1ccc2ncc(F)c(CCN3CC[C@@H](CNCc4ccc5c(c4C)OCCO5)C3)c2n1.Cl,94%,11%,17%
CC(C)(CNC(=O)[C@H]1CCCN1)c1nc(-c2ccc(Cl)c(O)c2)c(-c2ccncc2)[nH]1.Cl,86%,95%,0%

Structure (SMILES),Inhibition [1],Inhibition [2],Inhibition [3]
Cc1ccccc1Nc1nc(NCc2ccccc2)nc2ccccc12,88%,35%,39%
CC(C)(C(=O)Nc1ccc(N2CCC3(CCCN(CC4CC4)C3)CC2)c(Cl)c1)c1cccc(C(F)(F)F)c1,92%,0%,27%
Cc1cc(CNCC(CCNc2cc(=O)c3ccccc3[nH]2)NCc2cc(Br)cc(Br)c2)oc1C (stereo unspecified),98%,85%,4%
COc1cc2nc(N3CCC(CNC(=O)c4ccc(-c5ccc(C(=O)N(C)C)cc5O)cc4)CC3)nc(N)c2cc1OC,100%,90%,2%
CC(=O)N(C)c1cccc(C(=O)Nc2ccc(-c3cccc(-c4nc5cc(C(F)(F)F)ccc5[nH]4)c3)cc2)c1,94%,10%,79%
CN1CCN(c2ccc(Cl)cc2NC(=O)C2COc3ccccc3O2)CC1 (stereo unspecified),99%,44%,2%
CC(O)C1CCCCN1C(=O)c1cccc(-c2ccc(-c3nc4cc(C(F)(F)F)ccc4[nH]3)cc2)c1 (stereo unspecified),100%,100%,33%
Clc1ccc(-c2csc3ncnc(Cl)c23)cc1,94%,95%,0%
CC(Cc1ccc(CNC(=O)NCc2ccc(CC(C)NCCc3cccc(Cl)c3)cc2)cc1)NCCc1cccc(Cl)c1 (stereo unspecified),100%,44%,100%
NC(=S)Cc1ccc2c(c1)OCO2,96%,0%,43%
CCN(CC)CCCC(C)Nc1cc(C)nc2cc(Cl)ccc12 (stereo unspecified),100%,7%,9%
Fc1cccc(Nc2nc(NCc3ccc4ccsc4c3)nc(Nc3cccc(F)c3)n2)c1,94%,11%,0%
O=C1C(c2ccccc2)=C(Nc2cccc([N+](=O)[O-])c2)c2ccccc21,88%,88%,0%
Cc1cc(C(F)(F)F)cc(-n2ncc(-c3ccc(C(=O)NCCNCc4ccccc4)cc3)c2N)n1.O=C(O)C(F)(F)F,91%,9%,98%
O=[N+]([O-])c1ccc2c(-c3ccccc3)c(-c3ccccc3)n(O)c2c1,97%,11%,8%
O=C(NCCCCN1CCC(c2ccc3c(c2OCc2ccncc2)CCCC3)CC1)c1ccc(-c2ccc(C(F)(F)F)cc2)cc1,100%,92%,96%
Cl.N#Cc1ccc2c(c1)CN(CCC1CCC(NC(=O)c3cc4cnccc4[nH]3)CC1)CC2 (stereo unspecified),97%,28%,13%
COc1cc2ncnc(Nc3ccc4nc(-c5ccccc5)[nH]c4c3)c2cc1OC.Cl,92%,32%,15%
CCCn1c(Sc2ccc(C#N)c([N+](=O)[O-])c2)nnc1-c1cc(OC)cc(OC)c1,98%,79%,24%
Br.Cc1ccc(OCCCCON2C(=N)N=C(N)NC2(C)C)cc1C,94%,97%,61%
